Data reported in PubChem BioAssay AID624417 (National Center for Advancing Translational Sciences (NCATS), 2012).
About 6,400 (1.6%) of roughly 410,000 compounds were called active. Not shown: some 20% with an inconclusive outcome. The call rests on the fitted dose curve; in most records, active means well fitted inhibition curve with a large enough effect; inconclusive means small, poorly fitted or top-dose-only effect; inactive means no such curve, though single readings can be large or run the other way. Many of the other results were omitted from the sample, so actives are more common in it than they were.

biological target: Glucagon-like peptide 1 receptor (Homo sapiens) (UniProt P43220); experiment: qHTS of GLP-1 Receptor Inverse Agonists (Inhibition Mode); settings: HEK293 GLP-1R CRE-luciferase, luminescence, 24 h, GLP-1R form is constitutively active; series mostly up to 38.3 µM; activity change, negative = inhibition: at the top concentration; further: nearly all actives have a fitted effect of over 55% in size
Sequence (P43220 whole entry, looked up): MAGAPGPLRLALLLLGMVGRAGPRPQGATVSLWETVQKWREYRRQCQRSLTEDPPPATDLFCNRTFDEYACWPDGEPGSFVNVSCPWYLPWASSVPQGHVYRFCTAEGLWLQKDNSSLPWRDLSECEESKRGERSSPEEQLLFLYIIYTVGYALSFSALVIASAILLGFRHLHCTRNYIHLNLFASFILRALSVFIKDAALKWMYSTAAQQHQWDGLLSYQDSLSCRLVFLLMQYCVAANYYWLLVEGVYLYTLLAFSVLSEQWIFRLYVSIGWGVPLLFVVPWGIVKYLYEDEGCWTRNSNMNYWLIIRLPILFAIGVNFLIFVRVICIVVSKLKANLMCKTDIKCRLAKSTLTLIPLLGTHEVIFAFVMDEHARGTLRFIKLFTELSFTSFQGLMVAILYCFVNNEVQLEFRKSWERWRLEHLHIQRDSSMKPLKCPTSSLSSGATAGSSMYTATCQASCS
Outline: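 Constitutively active GLP-1R drives a cAMP-responsive luciferase in stably transfected HEK293 cells; test compounds are added after overnight (12 h) attachment and left 24 hr, and signal loss in luminescence marks inhibition.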
On the % scale 0 is the no-effect control and ±100 the full control effect; potency means the concentration at half of the fitted maximal effect.

Structure (SMILES) | activity change, negative = inhibition | Potency
CC(C)(C)OC(=O)N1CCN(C(=O)c2[nH]c(C(F)(F)F)nc2-c2ccccc2)CC1 | 20.7% (inactive) | –
S=C(Nc1ccc(Cl)cc1Cl)N1CCCC1 | 7.41% (inactive) | –
Cc1cccc(NC(=O)c2cccc(S(=O)(=O)N3CCCC3)c2)n1 | -2.27% (inactive) | –
CC12c3ccccc3C(c3ccccc31)C1C(=O)N(Cc3cccnc3)C(=O)C12 (stereo not given) | – | 8.91 µM (active)
C=C1C(=O)[C@]23C[C@H]1CCC2[C@@]1(C)C(C[C@@H]3O)[C@](C)(C(=O)O)CC[C@@H]1O (stereo not given in full) | 17.2% (inactive) | –
Cc1ccc(C(=O)N[C@H](C(=O)N2CCN(c3ncccn3)CC2)C(C)C)cc1 | 3.77% (inactive) | –
CCc1ccccc1NC(=O)c1cnn(-c2ccc(F)cc2)c1C1CCNCC1 | -22.5% (inactive) | –
CC(=O)N1CCC(C(=O)OCc2ccc(Cl)cc2)(c2ccccc2)CC1 | – | 10 µM (active)
N#Cc1ccc(-c2ccc3nccn3c2)cc1 | 13.1% (inactive) | –
Cc1c(NC(=O)CSc2nnnn2-c2ccc(C(=O)O)cc2)c(=O)n(-c2ccccc2)n1C | 39% (inactive) | –
CCc1nnc(NC(=O)c2ccco2)s1 | 16.5% (inactive) | –
Oc1ccc(Br)cc1/C=N/Nc1ccccn1 | – | 2.82 µM (active)
CC(=O)NN=C(C)c1ccc(NC(=O)C2CC2)cc1 | -13.4% (inactive) | –
COc1ccc(CN2CCn3ncc(C(=O)Nc4ccc(Cl)cc4Cl)c3C2=O)cc1 | -16.2% (inactive) | –
S=c1[nH]nc(-c2ccc(Cl)cc2)n1CC1CCCO1 (stereo not given) | 0% (inactive) | –
CCOC(=O)c1c(NC(=S)SC)sc(C(=O)N2CCc3ccccc3C2)c1C | 2.98% (inactive) | –
COc1ccc(CNC2CCCCC2)cc1 | 9.28% (inactive) | –
CC1=NN(C(=O)Cc2ccc(C)cc2)C(O)(c2cccnc2)C1 (stereo not given) | -31.7% (inactive) | –
C=CCN1CCN(c2ccncc2S(=O)(=O)N2CCN(C)CC2)CC1 | 2.75% (inactive) | –
CNc1cnc(-c2cc(OC)c(OC)c(OC)c2)cn1 | 5.37% (inactive) | –
COc1ccc(C(CNC(=O)CSc2ccccc2)N2CCOCC2)cc1 (stereo not given) | -4.63% (inactive) | –
Cc1ccc(C(=O)NCCNS(=O)(=O)c2ccccc2)cc1 | 0.318% (inactive) | –
CC(C)(C)c1ccc(C(=O)NNC(=O)Cc2ccccc2)cc1 | -24.5% (inactive) | –
C[C@H]1NS(=O)(=O)c2cc(Cl)ccc2O[C@@H]1c1ccccc1 | -13.6% (inactive) | –
O=C1CCC(CCC(=O)N2CCCC(C(=O)c3ccc(Cl)cc3)C2)=NN1 (stereo not given) | 16% (inactive) | –

Structure (SMILES) | activity change, negative = inhibition | Potency
CC(=O)Nc1ccc(SCC(=O)NC(=O)c2ccc(Cl)cc2)cc1 | -4.29% (inactive) | –
Cc1cccc(Nc2ccccc2C(=O)NCc2ccco2)c1C | – | 12.6 µM (active)
COC(=O)C(Cc1c[nH]c2ccccc12)NC(=O)CCNC(=O)c1ccco1 (stereo not given) | 17.4% (inactive) | –
CC(C)c1nc2ccc(C(=O)O)cc2[nH]1 | -1.32% (inactive) | –
C[N+](C)(C)CCNC(=O)c1c[nH]c2ccccc12 | 15.7% (inactive) | –
COc1ccccc1NC(=S)NC(=O)C(C)C | 0% (inactive) | –
CC(C)CN1CCC1(C)C(=O)Nc1ccc(OC(F)F)cc1 (stereo not given) | -21% (inactive) | –
CC1=C(C)CC(C(=O)NNC(=O)c2ccccc2O)C(C(=O)O)C1 (stereo not given) | 1.03% (inactive) | –
CC(C)CCOc1ccc(C(=O)Nc2cc(S(=O)(=O)N3CCOCC3)ccc2N2CCOCC2)cc1 | -10.7% (inactive) | –
Cc1ccc(-n2cc3ccc([N+](=O)[O-])cc3n2)cc1 | -54% (inactive) | –
Cc1cc(C(=O)N/N=C\C(Br)=C\c2ccccc2)c(C)o1 | 5.04% [at 7.66 µM] (inactive) | –
O=C(NCCS(=O)(=O)N1CCN(c2ccccc2)CC1)c1cc(=O)c2ccccc2o1 | -0.814% (inactive) | –
COc1ccccc1OCC(O)CN1CCOCC1 (stereo not given) | 4.18% (inactive) | –
CCN1C(=O)[C@H]2[C@@H](c3ccc(-c4ccc(OC)cc4)cc3)N[C@@](Cc3ccccc3)(C(=O)OC)[C@H]2C1=O | -7.01% (inactive) | –
COC(=O)c1ccc2nc(-c3ccc(F)cc3)c(Cc3ccc(C)cc3)n2c1 | 17.8% (inactive) | –
Cc1cc(C(=O)NNC(=O)c2ccccc2O)c(C)o1 | -16.5% (inactive) | –
COc1ccc(Cl)cc1NC(=O)CSc1nc2ccccc2c2nc(-c3ccccc3)nn12 | 9.31% (inactive) | –
O=C(O)c1ccccc1-c1cccc2nncn12 | 12% (inactive) | –
O=C1NC[C@H](Cc2ccc(O)cc2)N(C[C@@H]2CCCN2C[C@H](Cc2ccccc2)N2C[C@H](Cc3ccccc3)N(CC3CCCCC3)C(=O)C2=O)C1=O | -1.28% (inactive) | –
COc1ccc2c(c1)C=CC1(O2)N(CCO)c2ccccc2C1(C)C (stereo not given) | – | 2.51 µM (active)
Cc1ccc(Nc2c3c(nc4ccccc24)CCC3)cc1 | – | 5.62 µM (active)
O=C1OC(Oc2ccc(Br)cc2)(c2ccccc2)c2ccccc21 (stereo not given) | – | 10 µM (active)
COc1ccc(-c2c(C#N)cnc(C)c2C)c(O)c1OC | -2.78% (inactive) | –
O=C(NCc1nnnn1-c1ccc(Cl)cc1)c1ccc([N+](=O)[O-])o1 | 12.3% (inactive) | –
Cn1cc(CCC(=O)N2CCCC(C(=O)c3ccc(C(C)(C)C)cc3)C2)cn1 (stereo not given) | – | 10 µM (active)

Structure (SMILES) | activity change, negative = inhibition | Potency
O=C(Nc1ccccc1N1CCCC1)c1ccc2ccccc2c1 | 4.76% (inactive) | –
Cc1ccc([C@H]2C[C@H](O)[C@@H](n3cc(COC(=O)c4ccccc4)nn3)CN2CC2CCCCC2)cc1 | 1.35% (inactive) | –
O=C(CN1CCCCCC1)Nc1ccc(Br)cc1Br | – | 10 µM (active)
Cc1ccc(S(=O)(=O)CC(=O)NC(C)c2ccccc2)cc1 (stereo not given) | -15.5% (inactive) | –
COc1ccc(CCC(=O)NCCc2csc(-c3ccc(Cl)cc3)n2)cc1 | – | 10 µM (active)
O=C1NC[C@H](CCCCN2C[C@H](Cc3ccccc3)N(Cc3ccccc3)C(=O)C2=O)N(CCc2ccc(O)cc2)C1=O | 8.51% (inactive) | –
Cc1ccc(C(=O)Nc2c(-c3ccccc3)[nH][nH]c2=O)cc1 | 8.15% (inactive) | –
CCCC(=O)N1CCC1(C)C(=O)NCc1ccc(C(C)C)cc1 (stereo not given) | 17.7% (inactive) | –
CC(C)Cc1ccc(-c2cc3nc(NCc4cccc(Cl)c4)ccn3n2)cc1 | – | 2.82 µM (active)
NS(=O)(=O)c1cccc(NC(=O)CSc2nc3ccccc3n2-c2ccccc2)c1 | 33.1% [at 7.66 µM] (inactive) | –
CC1(C(=O)NS(=O)(=O)c2ccccc2)CCN1C(=O)C1CCCCC1 (stereo not given) | -3.17% (inactive) | –
Cc1cccn2c(=O)c3cc(C(=O)NCC4CCCO4)c(=N)n(Cc4ccc(F)cc4)c3nc12 (stereo not given) | 85.4% (inactive) | –
COCCOCCn1cnc2ccccc21 | 6.82% (inactive) | –
O=C1NC(O)CCN1C1CC(O)C(CO)O1 (stereo not given) | 16.9% (inactive) | –
CCOC(=O)N(C)c1c(CC)nc2c(OCc3ccccc3C(=O)OC)cccn12 | 13.9% (inactive) | –
COc1ccc(CC(N)c2csc(NC(=O)NC(c3ccccc3)c3ccccc3)n2)cc1 (stereo not given) | -7.52% (inactive) | –
COc1cccc(CN2CCC(C(=O)NC(c3ccc4c(c3)OCO4)c3ccccn3)CC2)c1 (stereo not given) | -6.91% (inactive) | –
Cc1cc(C)cc(NC(=O)CSCc2cnn(-c3ccccc3)c2-n2cccc2)c1 | 0% (inactive) | –
Cc1nc(C(F)(F)F)ccc1C(=O)N1CCC1(C)C(=O)NS(=O)(=O)c1ccccc1Cl (stereo not given) | 15.1% (inactive) | –
Nc1ncnc2c1ncn2[C@@H]1O[C@H](C(=O)NCC(F)(F)F)[C@@H](O)[C@H]1O | 25.4% (inactive) | –
Cc1ccc(-c2noc(CCC(=O)Nc3ccccc3N3CCN(C)CC3)n2)cc1 | – | 11.2 µM (active)
CN1CCN(c2ccncc2S(=O)(=O)N2CCCC2)CC1 | 14% (inactive) | –
COc1cc(CNC2CCCC2)c(Br)cc1OCc1ccccc1 | – | 3.16 µM (active)
CC(=O)C1=CCC(c2ccccc2)N(S(=O)(=O)c2ccc(C)cc2)C1 (stereo not given) | 10% (inactive) | –
COC(=O)c1ccc2c(c1)S(=O)(=O)NC2C (stereo not given) | 5.42% (inactive) | –

Structure (SMILES) | activity change, negative = inhibition | Potency
CSc1ncnc2c1ncn2CCCNCC1CCCCC1 | 8.69% (inactive) | –
CCc1nc2ccc(C(=O)NC3CCN(Cc4ccccc4)CC3)cn2c1N(CC)CCOC | 9.54% (inactive) | –
Cc1ccc2cccc([N+](=O)[O-])c2n1 | 8.75% (inactive) | –
CCOC(=O)C1=CC[C@@H](c2ccncc2)N(S(=O)(=O)c2ccc(C)cc2)C1 | -10.5% (inactive) | –
CCSc1nsc(NC(=O)Nc2ccccc2OC)n1 | – | 11.2 µM (active)
CCOC(=O)N1CCN(Cc2nc(Cc3cccc(C(F)(F)F)c3)no2)CC1 | -5.14% (inactive) | –
c1ccc2c(c1)nnn2-c1ccncc1 | 6.01% (inactive) | –
CCn1ccnc1CN1CCCC(C(=O)c2ccc3c4c(cccc24)CC3)C1 (stereo not given) | – | 11.2 µM (active)
CCN1CC(CN(C)Cc2nc(-c3ccc(Cl)cc3)no2)CC1=O (stereo not given) | -4.38% (inactive) | –
COc1ccc(C(=O)O/N=C(\N)Cc2ccc(Cl)cc2Cl)cc1OC | – | 8.91 µM (active)
CCCc1c(C(=O)Nc2ccc(F)cc2)cnn1-c1ccccc1 | – | 10 µM (active)
O=C(Nc1cccc2cccnc12)c1cccc2c(Br)cccc12 | 9.84% (inactive) | –
Cc1c(C(=O)NCC2CC2)sc(=O)n1Cc1cccc(F)c1 | 19.5% (inactive) | –
O=C(Nc1ccc(Cl)cc1)c1csc([C@@H]2O[C@H](CO)[C@H](O)[C@H](O)[C@H]2O)n1 | 14.7% (inactive) | –
Cc1nc2nc3c(cn2n1)C(=O)CC(c1ccccc1)C3 (stereo not given) | -0.051% (inactive) | –
COCC(=O)N1CCCC(C(=O)c2ccc(C(F)(F)F)cc2)C1 (stereo not given) | 4.28% (inactive) | –
CC(=O)Nc1cccc(-c2cc3nc(NCc4cccnc4)n(C)c(=O)c3s2)c1 | 24.8% (inactive) | –
COc1ccccc1N1CCN(CCCCOc2ccc(F)cc2)CC1 | – | 12.6 µM (active)
CC(C)(C)S(=O)N1Cc2cc(C(=O)NCCCN3CCOCC3)nc(-c3cccc(-c4cc5ccccc5o4)c3)c2[C@H]1CCO (stereo not given in full) | 4.49% (inactive) | –
COCCNC(=O)C1C(=O)Nc2ccccc2C(=O)N1c1ccc2c(c1)OCCO2 (stereo not given) | 15.6% (inactive) | –
CCCCCCCC(=O)NC(Nc1ccccc1OC)C(Cl)(Cl)Cl (stereo not given) | – | 6.31 µM (active)
COc1ccc(C(=O)N(Cc2ccc(N(C)C)cc2)C2CCS(=O)(=O)C2)cc1 (stereo not given) | 11.2% (inactive) | –
COc1cc(OC)c(C(=O)OCC(=O)N2CC(=O)Nc3ccccc32)cc1OC | 19.5% (inactive) | –
CC1CCN(Cc2nc(-c3ccc(Cl)cc3)no2)CC1 | -29.5% (inactive) | –
O=C(CN1CCN(Cc2ccccc2)CC1)NC(c1ccccc1)c1ccccc1 | – | 10 µM (active)
